Holding throughout (experiment): DAPPL (digital affinity profiling via proximity ligation, sequencing); 10 mM Tris-HCl pH 7.5, 50 mM NaCl, 1 mM DTT, 4% glycerol, room temperature, 30 min; GST-TFs on glutathione beads, 16-mer random dsDNA library, 0.1% formaldehyde crosslink after washing; high values mean tight binding
For one test, the target named is T1, FLI1 (Homo sapiens, UniProt Q01543 1-452).
T1 sequence: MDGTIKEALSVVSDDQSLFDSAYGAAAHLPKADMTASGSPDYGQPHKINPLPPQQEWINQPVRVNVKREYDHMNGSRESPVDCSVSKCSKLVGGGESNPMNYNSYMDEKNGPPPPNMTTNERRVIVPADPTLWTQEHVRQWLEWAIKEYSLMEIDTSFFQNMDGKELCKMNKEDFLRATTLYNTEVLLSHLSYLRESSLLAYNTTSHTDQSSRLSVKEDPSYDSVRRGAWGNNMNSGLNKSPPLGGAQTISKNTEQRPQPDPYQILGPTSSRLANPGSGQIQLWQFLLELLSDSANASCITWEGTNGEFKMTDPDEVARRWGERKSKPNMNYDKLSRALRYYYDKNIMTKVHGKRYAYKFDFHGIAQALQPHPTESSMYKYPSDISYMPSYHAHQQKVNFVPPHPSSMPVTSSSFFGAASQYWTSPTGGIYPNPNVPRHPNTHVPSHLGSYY
As to conditions: protein: recombinant; tags: N-terminal GST; dsDNA, one strand shown. The procedure, abridged:
(§1)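 Pools were built from human transcription factors expressed in yeast as GST fusions, captured on glutathione beads and DNA-barcoded, along with a tag-only sample. Incubation with 200 nmole of a 16-mer random double-stranded DNA library lasted 30 min at room temperature in Tris/NaCl/DTT/glycerol buffer, and was followed by washing, 0.1% formaldehyde crosslinking, proximity ligation, PCR amplification and Illumina NextSeq500 sequencing. Binding signal is the quotient of each hexamer's read frequency for a factor and its frequency for the tag-only sample.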

The target of the next test is T2, ELK1 (Homo sapiens, UniProt P19419 1-428).
T2 sequence: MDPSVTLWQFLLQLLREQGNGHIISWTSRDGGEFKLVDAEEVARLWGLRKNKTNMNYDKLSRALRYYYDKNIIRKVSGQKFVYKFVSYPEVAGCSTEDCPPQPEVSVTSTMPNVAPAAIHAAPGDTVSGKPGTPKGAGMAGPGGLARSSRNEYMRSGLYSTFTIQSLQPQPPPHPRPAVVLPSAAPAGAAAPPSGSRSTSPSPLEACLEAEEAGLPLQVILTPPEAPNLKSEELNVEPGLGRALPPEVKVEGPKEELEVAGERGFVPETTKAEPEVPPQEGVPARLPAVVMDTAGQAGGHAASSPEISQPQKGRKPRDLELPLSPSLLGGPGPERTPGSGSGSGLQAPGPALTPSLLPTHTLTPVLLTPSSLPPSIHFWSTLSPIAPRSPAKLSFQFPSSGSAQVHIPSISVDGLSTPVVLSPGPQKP
As to conditions: protein: recombinant; tags: N-terminal GST; dsDNA, one strand shown. The procedure, abridged: as §1

For another test, the target named is T3, GABPA (Homo sapiens, UniProt Q06546 1-454).
T3 sequence: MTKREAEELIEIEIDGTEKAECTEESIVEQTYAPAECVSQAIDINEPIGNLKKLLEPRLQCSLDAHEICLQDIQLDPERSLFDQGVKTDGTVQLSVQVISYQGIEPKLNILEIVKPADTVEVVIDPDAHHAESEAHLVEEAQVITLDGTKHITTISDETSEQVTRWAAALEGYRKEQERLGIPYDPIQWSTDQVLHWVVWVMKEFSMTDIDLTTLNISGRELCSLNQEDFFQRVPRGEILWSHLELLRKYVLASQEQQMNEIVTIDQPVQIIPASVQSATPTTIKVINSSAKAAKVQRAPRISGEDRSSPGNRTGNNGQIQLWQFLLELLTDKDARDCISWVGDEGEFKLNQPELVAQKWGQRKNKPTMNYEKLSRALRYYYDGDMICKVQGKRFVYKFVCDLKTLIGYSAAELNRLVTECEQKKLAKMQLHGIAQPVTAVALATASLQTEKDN
As to conditions: protein: recombinant; tags: N-terminal GST; dsDNA, one strand shown. The procedure, abridged:
as §1

The next test has as its target T4, ERG (Homo sapiens, UniProt P11308 1-479).
T4 sequence: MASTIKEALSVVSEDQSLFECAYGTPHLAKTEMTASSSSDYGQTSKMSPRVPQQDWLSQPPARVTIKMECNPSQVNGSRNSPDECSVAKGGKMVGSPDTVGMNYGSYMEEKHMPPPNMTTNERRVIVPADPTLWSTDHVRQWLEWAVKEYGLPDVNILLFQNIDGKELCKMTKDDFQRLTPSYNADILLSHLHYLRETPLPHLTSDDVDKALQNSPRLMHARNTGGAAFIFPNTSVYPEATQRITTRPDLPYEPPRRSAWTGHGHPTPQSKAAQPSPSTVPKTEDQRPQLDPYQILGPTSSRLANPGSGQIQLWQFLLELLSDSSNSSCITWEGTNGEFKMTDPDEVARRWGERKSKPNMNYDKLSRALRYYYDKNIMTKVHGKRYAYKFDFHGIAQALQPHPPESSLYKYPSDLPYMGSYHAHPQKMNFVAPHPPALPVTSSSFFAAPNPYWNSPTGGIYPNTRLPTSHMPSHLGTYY
Conditions: protein: recombinant; tags: N-terminal GST; dsDNA, one strand shown. The procedure, abridged:
as §1

The target of the next test is ELF1 (Homo sapiens, UniProt P32519 1-619). As to conditions: protein: recombinant; tags: N-terminal GST; dsDNA, one strand shown. The procedure, abridged: as §1
In the next test the target is T5, EHF (Homo sapiens, UniProt Q9NZC4 1-300).
T5 sequence: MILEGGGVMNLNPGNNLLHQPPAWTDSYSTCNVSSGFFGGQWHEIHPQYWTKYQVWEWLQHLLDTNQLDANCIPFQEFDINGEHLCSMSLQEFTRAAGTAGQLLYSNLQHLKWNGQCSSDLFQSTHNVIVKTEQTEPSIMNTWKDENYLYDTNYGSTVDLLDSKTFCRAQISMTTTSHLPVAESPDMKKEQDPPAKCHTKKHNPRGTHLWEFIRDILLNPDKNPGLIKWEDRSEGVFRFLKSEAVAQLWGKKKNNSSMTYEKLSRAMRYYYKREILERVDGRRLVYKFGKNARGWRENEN
Conditions: protein: recombinant; tags: N-terminal GST; dsDNA, one strand shown. A digest of the protocol: as §1

The next test addresses SPI1 (Homo sapiens, UniProt P17947 1-270). As to conditions: protein: recombinant; tags: N-terminal GST; dsDNA, one strand shown. The procedure, abridged: as §1
In a further test the target is SPIB (Homo sapiens, UniProt Q01892 1-262). As to conditions: protein: recombinant; tags: N-terminal GST; dsDNA, one strand shown. A digest of the protocol:
as §1

For a further test, the target named is T6, ELK3 (Homo sapiens, UniProt P41970 1-407).
T6 sequence: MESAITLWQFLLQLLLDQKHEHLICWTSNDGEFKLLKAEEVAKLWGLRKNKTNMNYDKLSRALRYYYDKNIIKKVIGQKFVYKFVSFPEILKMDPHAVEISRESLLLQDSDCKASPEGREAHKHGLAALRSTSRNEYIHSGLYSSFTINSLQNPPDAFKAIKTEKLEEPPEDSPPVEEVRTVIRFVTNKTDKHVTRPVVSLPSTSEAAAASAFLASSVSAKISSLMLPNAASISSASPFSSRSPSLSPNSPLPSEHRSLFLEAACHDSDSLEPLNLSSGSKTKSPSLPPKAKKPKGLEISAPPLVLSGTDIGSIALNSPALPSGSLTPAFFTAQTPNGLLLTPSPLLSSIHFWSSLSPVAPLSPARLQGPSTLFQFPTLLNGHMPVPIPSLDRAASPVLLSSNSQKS
Conditions: protein: recombinant; tags: N-terminal GST; dsDNA, one strand shown. A digest of the protocol: as §1

The target of a further test is T7, FEV (Homo sapiens, UniProt Q99581 1-238).
T7 sequence: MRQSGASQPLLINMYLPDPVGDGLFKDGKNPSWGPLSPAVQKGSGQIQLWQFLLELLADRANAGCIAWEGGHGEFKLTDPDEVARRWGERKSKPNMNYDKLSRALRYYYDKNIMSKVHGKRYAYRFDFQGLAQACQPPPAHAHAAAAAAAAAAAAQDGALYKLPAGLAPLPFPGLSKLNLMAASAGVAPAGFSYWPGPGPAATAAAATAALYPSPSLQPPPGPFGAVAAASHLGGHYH
As to conditions: protein: recombinant; tags: N-terminal GST; dsDNA, one strand shown. A digest of the protocol:
as §1

The target in the next test is ETV5 (Homo sapiens, UniProt P41161 1-510). Conditions: protein: recombinant; tags: N-terminal GST; dsDNA, one strand shown. The procedure, abridged:
as §1

Another test has as its target HSF1 (Homo sapiens, UniProt Q00613 1-529). As to conditions: protein: recombinant; tags: N-terminal GST; chain copies: 3; dsDNA, one strand shown. A digest of the protocol: as §1
A further test addresses T8, SPIC (Homo sapiens, UniProt Q8N5J4 1-248).
T8 sequence: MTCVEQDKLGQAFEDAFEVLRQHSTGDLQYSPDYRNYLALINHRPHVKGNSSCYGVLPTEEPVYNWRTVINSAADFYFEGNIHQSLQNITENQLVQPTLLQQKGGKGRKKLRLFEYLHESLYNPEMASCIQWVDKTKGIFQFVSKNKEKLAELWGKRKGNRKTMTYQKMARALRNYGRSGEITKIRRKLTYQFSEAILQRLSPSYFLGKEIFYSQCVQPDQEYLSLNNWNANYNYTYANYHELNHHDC
Conditions: protein: recombinant; tags: N-terminal GST; dsDNA, one strand shown. A digest of the protocol:
as §1

The next test concerns the target ELF4 (Homo sapiens, UniProt Q99607 1-663). Conditions: protein: recombinant; tags: N-terminal GST; dsDNA, one strand shown. The procedure, abridged: as §1
The target in a further test is T9, ELK4 (Homo sapiens, UniProt P28324-2 1-405).
T9 sequence: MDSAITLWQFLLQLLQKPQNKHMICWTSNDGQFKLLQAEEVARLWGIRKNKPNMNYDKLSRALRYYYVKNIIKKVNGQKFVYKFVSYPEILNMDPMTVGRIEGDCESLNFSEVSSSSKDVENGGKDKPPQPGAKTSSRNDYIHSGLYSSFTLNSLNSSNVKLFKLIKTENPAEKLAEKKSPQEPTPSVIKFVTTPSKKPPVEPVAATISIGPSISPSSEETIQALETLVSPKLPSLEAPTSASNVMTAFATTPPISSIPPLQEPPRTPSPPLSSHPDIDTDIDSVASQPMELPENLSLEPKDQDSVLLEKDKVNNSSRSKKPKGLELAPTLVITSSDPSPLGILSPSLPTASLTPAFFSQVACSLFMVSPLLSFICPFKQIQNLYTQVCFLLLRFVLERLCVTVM
As to conditions: protein: recombinant; tags: N-terminal GST; dsDNA, one strand shown. The procedure, abridged: as §1

The target of a further test is T10, ETV2 (Homo sapiens, UniProt O00321 1-342).
T10 sequence: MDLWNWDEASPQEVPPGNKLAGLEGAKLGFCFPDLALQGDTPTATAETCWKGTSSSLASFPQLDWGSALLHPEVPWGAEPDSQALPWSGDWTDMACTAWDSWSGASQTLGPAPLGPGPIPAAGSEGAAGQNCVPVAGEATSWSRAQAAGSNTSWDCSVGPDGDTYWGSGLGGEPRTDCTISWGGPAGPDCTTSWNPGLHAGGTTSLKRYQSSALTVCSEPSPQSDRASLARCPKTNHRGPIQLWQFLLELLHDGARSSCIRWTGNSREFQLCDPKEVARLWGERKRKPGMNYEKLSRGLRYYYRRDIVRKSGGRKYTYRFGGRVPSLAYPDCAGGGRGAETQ
As to conditions: protein: recombinant; tags: N-terminal GST; dsDNA, one strand shown. The procedure, abridged: as §1

For the next test, the target named is T11, ELF3 (Homo sapiens, UniProt P78545 1-371).
T11 sequence: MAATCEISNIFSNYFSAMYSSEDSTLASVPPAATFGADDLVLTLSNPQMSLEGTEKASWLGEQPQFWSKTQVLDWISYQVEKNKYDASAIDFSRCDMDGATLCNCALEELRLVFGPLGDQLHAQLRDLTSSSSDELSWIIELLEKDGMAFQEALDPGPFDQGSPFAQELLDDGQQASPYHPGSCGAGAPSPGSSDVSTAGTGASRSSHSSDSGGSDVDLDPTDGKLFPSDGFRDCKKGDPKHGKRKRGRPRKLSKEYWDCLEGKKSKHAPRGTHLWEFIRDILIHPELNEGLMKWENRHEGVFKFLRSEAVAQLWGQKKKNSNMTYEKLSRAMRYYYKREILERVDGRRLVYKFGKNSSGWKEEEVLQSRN
As to conditions: protein: recombinant; tags: N-terminal GST; dsDNA, one strand shown. A digest of the protocol:
as §1

For another test, the target named is CRX (Homo sapiens, UniProt O43186 1-299). As to conditions: protein: recombinant; tags: N-terminal GST; dsDNA, one strand shown. The procedure, abridged: as §1
The target in a further test is ETV1 (Homo sapiens, UniProt P50549 1-477). Conditions: protein: recombinant; tags: N-terminal GST; dsDNA, one strand shown. The procedure, abridged: as §1

This note sets out measurements from publication PMC7862700, “An all-to-all approach to the identification of sequence-specific readers for epigenetic DNA modifications on cytosine”.

ETV5, sequence (P41161 whole entry): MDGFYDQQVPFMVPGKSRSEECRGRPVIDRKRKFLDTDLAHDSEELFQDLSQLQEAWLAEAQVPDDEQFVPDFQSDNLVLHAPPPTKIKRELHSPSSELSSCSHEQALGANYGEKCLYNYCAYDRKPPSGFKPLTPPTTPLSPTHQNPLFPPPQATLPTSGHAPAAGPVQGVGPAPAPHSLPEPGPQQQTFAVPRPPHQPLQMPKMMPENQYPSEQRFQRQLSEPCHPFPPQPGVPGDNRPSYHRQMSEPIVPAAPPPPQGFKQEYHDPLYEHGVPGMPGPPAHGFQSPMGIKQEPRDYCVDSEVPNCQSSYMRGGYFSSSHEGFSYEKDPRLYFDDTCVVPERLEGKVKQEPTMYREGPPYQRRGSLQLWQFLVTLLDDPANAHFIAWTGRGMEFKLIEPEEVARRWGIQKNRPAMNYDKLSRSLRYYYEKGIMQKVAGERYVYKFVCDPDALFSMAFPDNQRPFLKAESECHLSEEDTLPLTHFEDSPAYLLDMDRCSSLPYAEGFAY
CRX, sequence (O43186 whole entry): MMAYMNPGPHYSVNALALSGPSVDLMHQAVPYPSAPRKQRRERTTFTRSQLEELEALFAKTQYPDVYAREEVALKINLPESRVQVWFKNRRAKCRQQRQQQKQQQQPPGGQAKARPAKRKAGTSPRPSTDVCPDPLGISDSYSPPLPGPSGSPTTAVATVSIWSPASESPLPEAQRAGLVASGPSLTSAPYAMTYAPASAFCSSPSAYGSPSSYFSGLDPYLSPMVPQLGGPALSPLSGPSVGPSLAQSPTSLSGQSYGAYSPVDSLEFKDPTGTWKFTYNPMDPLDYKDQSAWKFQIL
ELF1, sequence (P32519 whole entry): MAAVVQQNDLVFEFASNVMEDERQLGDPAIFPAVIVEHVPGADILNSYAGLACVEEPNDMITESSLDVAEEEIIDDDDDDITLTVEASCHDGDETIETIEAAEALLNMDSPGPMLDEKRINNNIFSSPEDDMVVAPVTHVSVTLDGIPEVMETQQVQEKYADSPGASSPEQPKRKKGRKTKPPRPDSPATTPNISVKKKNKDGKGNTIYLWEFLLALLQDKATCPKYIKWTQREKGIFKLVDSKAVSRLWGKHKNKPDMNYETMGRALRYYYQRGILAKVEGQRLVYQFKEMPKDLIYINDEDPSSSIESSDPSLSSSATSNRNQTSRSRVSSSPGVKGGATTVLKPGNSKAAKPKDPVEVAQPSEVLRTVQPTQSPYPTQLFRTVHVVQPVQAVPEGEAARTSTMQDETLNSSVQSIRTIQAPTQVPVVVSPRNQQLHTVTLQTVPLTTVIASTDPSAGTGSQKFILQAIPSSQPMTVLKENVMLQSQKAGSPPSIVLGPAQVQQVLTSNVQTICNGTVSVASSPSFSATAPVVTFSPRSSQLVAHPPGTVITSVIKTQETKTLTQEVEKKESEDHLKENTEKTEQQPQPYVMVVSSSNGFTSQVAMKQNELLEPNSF
HSF1, sequence (Q00613 whole entry): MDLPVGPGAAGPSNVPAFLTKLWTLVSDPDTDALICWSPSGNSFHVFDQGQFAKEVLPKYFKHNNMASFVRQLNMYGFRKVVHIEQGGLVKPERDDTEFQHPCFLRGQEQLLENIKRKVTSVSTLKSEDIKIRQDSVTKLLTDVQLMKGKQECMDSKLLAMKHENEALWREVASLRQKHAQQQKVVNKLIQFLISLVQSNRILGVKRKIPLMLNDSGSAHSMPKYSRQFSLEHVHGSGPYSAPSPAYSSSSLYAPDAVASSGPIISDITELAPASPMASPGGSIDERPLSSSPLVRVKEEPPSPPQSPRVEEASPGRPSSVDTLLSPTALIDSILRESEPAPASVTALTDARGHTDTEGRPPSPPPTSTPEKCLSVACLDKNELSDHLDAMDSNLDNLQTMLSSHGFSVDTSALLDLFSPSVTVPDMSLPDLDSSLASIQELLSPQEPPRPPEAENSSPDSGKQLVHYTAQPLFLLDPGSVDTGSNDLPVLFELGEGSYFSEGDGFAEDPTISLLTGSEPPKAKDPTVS
ELF4, sequence (Q99607 whole entry): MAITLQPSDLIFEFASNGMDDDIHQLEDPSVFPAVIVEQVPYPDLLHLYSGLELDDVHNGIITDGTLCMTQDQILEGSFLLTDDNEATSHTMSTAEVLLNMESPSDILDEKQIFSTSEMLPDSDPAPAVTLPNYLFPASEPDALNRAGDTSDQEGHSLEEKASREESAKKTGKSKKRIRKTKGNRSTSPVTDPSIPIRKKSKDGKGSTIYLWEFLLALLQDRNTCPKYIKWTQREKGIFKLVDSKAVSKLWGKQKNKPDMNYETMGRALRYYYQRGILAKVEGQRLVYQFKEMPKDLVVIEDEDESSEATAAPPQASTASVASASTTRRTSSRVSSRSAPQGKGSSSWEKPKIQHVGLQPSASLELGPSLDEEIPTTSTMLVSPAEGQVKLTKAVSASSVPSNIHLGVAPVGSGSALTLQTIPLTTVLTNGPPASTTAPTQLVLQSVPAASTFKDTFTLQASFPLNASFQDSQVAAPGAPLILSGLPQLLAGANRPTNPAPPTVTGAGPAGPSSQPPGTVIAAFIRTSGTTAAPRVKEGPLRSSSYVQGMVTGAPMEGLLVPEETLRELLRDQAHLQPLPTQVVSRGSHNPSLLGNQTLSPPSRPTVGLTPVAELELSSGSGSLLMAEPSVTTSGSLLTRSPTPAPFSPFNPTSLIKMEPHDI
SPIB, sequence (Q01892 whole entry): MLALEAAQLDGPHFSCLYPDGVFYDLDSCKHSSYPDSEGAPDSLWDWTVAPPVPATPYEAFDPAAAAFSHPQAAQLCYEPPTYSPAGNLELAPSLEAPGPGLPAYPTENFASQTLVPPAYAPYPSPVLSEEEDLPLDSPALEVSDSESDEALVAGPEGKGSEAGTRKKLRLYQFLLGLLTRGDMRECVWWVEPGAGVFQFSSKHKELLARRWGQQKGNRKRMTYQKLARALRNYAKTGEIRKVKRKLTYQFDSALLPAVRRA
ETV1, sequence (P50549 whole entry): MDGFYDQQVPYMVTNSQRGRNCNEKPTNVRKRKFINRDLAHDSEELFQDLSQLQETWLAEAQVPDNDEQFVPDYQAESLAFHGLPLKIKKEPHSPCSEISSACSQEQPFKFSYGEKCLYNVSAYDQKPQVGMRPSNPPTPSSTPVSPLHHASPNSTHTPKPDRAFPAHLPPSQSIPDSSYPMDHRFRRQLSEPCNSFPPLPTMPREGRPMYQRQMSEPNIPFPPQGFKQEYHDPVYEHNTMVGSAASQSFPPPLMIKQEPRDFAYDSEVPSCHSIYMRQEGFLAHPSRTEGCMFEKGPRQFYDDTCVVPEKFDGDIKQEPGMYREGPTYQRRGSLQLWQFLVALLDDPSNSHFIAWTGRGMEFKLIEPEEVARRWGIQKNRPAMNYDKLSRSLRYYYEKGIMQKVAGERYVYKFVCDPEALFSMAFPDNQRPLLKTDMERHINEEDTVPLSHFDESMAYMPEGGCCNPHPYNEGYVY

CTAAAA: the binding signal in the test with FLI1 is 1.13 fold enrichment (6-mer frequency, TF over GST control); in the test with ELK1, 1.12 fold enrichment (6-mer frequency, TF over GST control); with GABPA, 1.18 fold enrichment (6-mer frequency, TF over GST control); in the test with ERG it was 1.2 fold enrichment (6-mer frequency, TF over GST control); with ELF1, 1.13 fold enrichment (6-mer frequency, TF over GST control); in the test with EHF, 1.1 fold enrichment (6-mer frequency, TF over GST control). Besides, the binding signal was 1.26 fold enrichment (6-mer frequency, TF over GST control) with SPI1; 1.1 fold enrichment (6-mer frequency, TF over GST control) with SPIB; 1.13 fold enrichment (6-mer frequency, TF over GST control) in the test with ELK3; 1.09 fold enrichment (6-mer frequency, TF over GST control) with FEV; 1.16 fold enrichment (6-mer frequency, TF over GST control) with ETV5; 1.26 fold enrichment (6-mer frequency, TF over GST control) in the test with HSF1. Moreover, the binding signal with SPIC was 1.25 fold enrichment (6-mer frequency, TF over GST control); in the test with ELF4, 1.24 fold enrichment (6-mer frequency, TF over GST control); in the test with ELK4, 1.21 fold enrichment (6-mer frequency, TF over GST control); in the test with ETV2, 1.21 fold enrichment (6-mer frequency, TF over GST control); with ELF3 it was 1.12 fold enrichment (6-mer frequency, TF over GST control); with CRX it was 1.4 fold enrichment (6-mer frequency, TF over GST control). Also, the binding signal with ETV1 is 1.19 fold enrichment (6-mer frequency, TF over GST control).
